Several values for one entry are separate records, joined by “and”; a condition that tells them apart may be missing. Equal values may be shown once. Where a structure was tested more than once in an assay, its records may differ in their call. Activity calls are given as the source filed them. How the source made its calls: active means hit-call score of the fitted dose curve at least 0.9, where 1 is the maximum; inactive means score below 0.9.
Experiments:
[1] = read-out: Intercellular Adhesion Molecule 1 (ICAM1), ICAM1 (gene 3383); assay: BSK_BF4T_ICAM1: BioMAP Diversity Plus: BF4T Assay for Intercellular Adhesion Molecule 1 (ICAM1) Biomarker Activity (AID 2284260); conditions: primary human bronchial epithelial cells with fibroblasts
Outline: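 ICAM-1 levels measured by ELISA after 24 h chemical treatment of bronchial epithelial cell/dermal fibroblast co-cultures, read against DMSO baseline. Overt cytotoxicity checked in parallel cultures by sulforhodamine B staining.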

[2] = read-out: Interleukin-8 (IL8), CXCL8 (gene 3576); assay: BSK_MyoF_IL8: BioMAP Diversity Plus: MyoF Assay for Interleukin-8 (IL8) Biomarker Activity (AID 2284261); conditions: primary human lung fibroblasts
Outline: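 Lung fibroblasts (human primary) → chemical exposure → 24 h → IL-8 measured by ELISA. Signal increase scored versus DMSO control.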

CD90, THY1 (gene 7070) = assay: BSK_BF4T_CD90: BioMAP Diversity Plus: BF4T Assay for CD90 Biomarker Activity (AID 2284262); conditions: primary human bronchial epithelial cells with fibroblasts
Outline: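 CD90 levels by ELISA after 24 h treatment of human bronchial epithelial cell/dermal fibroblast cultures, analysed versus DMSO. Overt cytotoxicity checked in parallel cultures by sulforhodamine B staining.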

[3] = read-out: Interleukin-1 alpha (IL1a), IL1A (gene 3552); assay: BSK_BF4T_IL1a: BioMAP Diversity Plus: BF4T Assay for Interleukin-1 alpha (IL1a) Biomarker Activity (AID 2284264); conditions: primary human bronchial epithelial cells with fibroblasts
Outline: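 ELISA read-out of IL-1α from bronchial epithelial cell/dermal fibroblast co-cultures 24 h after compound addition. Increases scored against DMSO negative control. Cytotoxicity monitored by sulforhodamine B staining of parallel cultures.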

Decorin, DCN (gene 1634) = assay: BSK_MyoF_Decorin: BioMAP Diversity Plus: MyoF Assay for Decorin Biomarker Activity (AID 2284265); conditions: primary human lung fibroblasts
Outline: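 ELISA readout of decorin, 24 h post-dosing; primary human lung fibroblast (MyoF) culture; gain-of-signal fit vs DMSO baseline.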

KRT18 (gene 3875) = assay: BSK_BF4T_Keratin818: BioMAP Diversity Plus: BF4T Assay for Keratin 818 Biomarker Activity (AID 2284266); conditions: primary human bronchial epithelial cells with fibroblasts
Outline: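 Keratin 8/18 levels quantified by ELISA after 24 h chemical treatment of bronchial epithelial cell/dermal fibroblast co-cultures, fitted in positive direction relative to DMSO. Parallel SRB staining tracks overt cytotoxicity.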

[4] = BSK_MyoF_SRB: Viability Assessment in the BioMAP Diversity Plus: MyoF Assay (AID 2284267); conditions: primary human lung fibroblasts;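 further: total protein by SRB absorbance in parallel cultures as cytotoxicity measure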
Outline: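 Lung fibroblast cultures, 24 h post-dose; fix 10% TCA, stain 0.1% SRB, read 560 nm. Signal = total protein as cytotoxicity measure; fitted relative to DMSO negative control.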

[5] = read-out: Matrix Metallopeptidase 1 (MMP1), MMP1 (gene 4312); assay: BSK_MyoF_MMP1: BioMAP Diversity Plus: MyoF Assay for Matrix Metallopeptidase 1 (MMP1) Biomarker Activity (AID 2284268); conditions: primary human lung fibroblasts
Outline: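 Cells: human lung fibroblasts. Exposure: 24 h chemical dosing. Detection: ELISA for MMP1. Analysis: upward fitting against DMSO negative control.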

[6] = read-out: TIMP metallopeptidase inhibitor 1 (TIMP1), TIMP1 (gene 7076); assay: BSK_MyoF_TIMP1: BioMAP Diversity Plus: MyoF Assay for TIMP metallopeptidase inhibitor 1 (TIMP1) Biomarker Activity (AID 2284269); conditions: primary human lung fibroblasts
Outline: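 TIMP-1 levels were determined by ELISA in human lung fibroblasts treated for 24 h. DMSO served as negative control and baseline for upward curve fitting.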

[7] = read-out: Matrix Metallopeptidase 3 (MMP3), MMP3 (gene 4314); assay: BSK_BF4T_MMP3: BioMAP Diversity Plus: BF4T Assay for Matrix Metallopeptidase 3 (MMP3) Biomarker Activity (AID 2284271); conditions: primary human bronchial epithelial cells with fibroblasts
Outline: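 MMP-3 level read by ELISA after 24 h chemical exposure of bronchial epithelial cell/dermal fibroblast co-cultures, fitted upward relative to DMSO. Parallel cultures stained with 0.1% SRB after TCA fixation gauge overt cytotoxicity.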

[8] = read-out: Tissue plasminogen activator (tPA), PLAT (gene 5327); assay: BSK_BF4T_tPA: BioMAP Diversity Plus: BF4T Assay for Tissue plasminogen activator (tPA) Biomarker Activity (AID 2284272); conditions: primary human bronchial epithelial cells with fibroblasts
Outline: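 tPA level quantified by ELISA at 24 h post-treatment in bronchial epithelial/dermal fibroblast co-cultures, gain of signal scored against DMSO baseline. Parallel cultures stained with 0.1% SRB (560 nm) to flag overt cytotoxicity.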

[9] = read-out: Plasminogen Activator Inhibitor-1 (PAI1), SERPINE1 (gene 5054); assay: BSK_BF4T_PAI1: BioMAP Diversity Plus: BF4T Assay for Plasminogen Activator Inhibitor-1 (PAI1) Biomarker Activity (AID 2284273); conditions: primary human bronchial epithelial cells with fibroblasts
Outline: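 PAI-1 levels quantified by ELISA 24 h post-dosing in bronchial epithelial cell plus dermal fibroblast cultures. Signal gain referenced to DMSO baseline. Sulforhodamine B total-protein staining of parallel wells checked cytotoxicity.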

[10] = BSK_BF4T_SRB: Viability Assessment in the BioMAP Diversity Plus: BF4T Assay (AID 2284274); conditions: primary human bronchial epithelial cells with fibroblasts
Outline: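 Cytotoxicity measured as total protein: cells fixed with 10% TCA, stained with 0.1% SRB, read at 560 nm. Bronchial epithelial/dermal fibroblast co-culture, 24 h after dosing, with positive-direction fitting relative to DMSO.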

[11] = read-out: urokinase Plasminogen Activator (uPA), PLAU (gene 5328); assay: BSK_BF4T_uPA: BioMAP Diversity Plus: BF4T Assay for urokinase Plasminogen Activator (uPA) Biomarker Activity (AID 2284275); conditions: primary human bronchial epithelial cells with fibroblasts
Outline: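 uPA levels measured by ELISA at 24 hours in BF4T cultures (bronchial epithelial cells plus dermal fibroblasts) and compared with DMSO; cytotoxicity tracked in parallel cultures by sulforhodamine B staining.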

[12] = read-out: Matrix Metallopeptidase 9 (MMP9), MMP9 (gene 4318); assay: BSK_BF4T_MMP9: BioMAP Diversity Plus: BF4T Assay for Matrix Metallopeptidase 9 (MMP9) Biomarker Activity (AID 2284276); conditions: primary human bronchial epithelial cells with fibroblasts
Outline: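 MMP-9 levels were measured by ELISA after 24 h exposure of bronchial epithelial cell/dermal fibroblast co-cultures, with DMSO as baseline. Parallel cultures were stained with 0.1% SRB after TCA fixation, read at 560 nm, to flag overt cytotoxicity.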

[13] = read-out: Interleukin-8 (IL8), CXCL8 (gene 3576); assay: BSK_IMphg_IL8: BioMAP Diversity Plus: IMphg Assay for Interleukin-8 (IL8) Biomarker Activity (AID 2284277); conditions: primary human endothelial cells with macrophages
Outline: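 IL-8 levels were measured by ELISA 24 h after dosing in primary human venular endothelial cell–macrophage cultures, referenced to DMSO; parallel SRB staining monitored overt cytotoxicity.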

[14] = read-out: Intercellular Adhesion Molecule 1 (ICAM1), ICAM1 (gene 3383); assay: BSK_BE3C_ICAM1: BioMAP Diversity Plus: BE3C Assay for Intercellular Adhesion Molecule 1 (ICAM1) Biomarker Activity (AID 2284278); conditions: primary human bronchial epithelial cells
Outline: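 ELISA read-out of ICAM-1 on human lung bronchial epithelial primary cells, 24 h post-dosing; positive-direction curve fit, DMSO = baseline. SRB total-protein staining of parallel cultures flagged overt cytotoxicity.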

[15] = read-out: Interferon-inducible T-cell alpha chemoattractant (ITAC), CXCL11 (gene 6373); assay: BSK_BE3C_ITAC: BioMAP Diversity Plus: BE3C Assay for Interferon-inducible T-cell alpha chemoattractant (ITAC) Biomarker Activity (AID 2284279); conditions: primary human bronchial epithelial cells
Outline: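 The assay measures I-TAC levels by ELISA in human primary bronchial epithelial cell cultures 24 hours after chemical treatment. Values reflect signal increase over the DMSO baseline.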

[16] = read-out: Matrix Metallopeptidase 1 (MMP1), MMP1 (gene 4312); assay: BSK_BF4T_MMP1: BioMAP Diversity Plus: BF4T Assay for Matrix Metallopeptidase 1 (MMP1) Biomarker Activity (AID 2284270); conditions: primary human bronchial epithelial cells with fibroblasts
Outline: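 MMP-1 quantified by ELISA in primary human bronchial epithelial/dermal fibroblast co-cultures, 24 hours post-dosing, with DMSO as baseline; parallel sulforhodamine B staining (560 nm) tracks overt cytotoxicity.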

[17] = read-out: Interleukin-8 (IL8), CXCL8 (gene 3576); assay: BSK_BF4T_IL8: BioMAP Diversity Plus: BF4T Assay for Interleukin-8 (IL8) Biomarker Activity (AID 2284263); conditions: primary human bronchial epithelial cells with fibroblasts
Outline: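 Human bronchial epithelial cells with dermal fibroblasts co-culture; IL-8 measured by ELISA 24 hours after dosing, fitted vs DMSO. Cytotoxicity tracked in parallel cultures by SRB total-protein staining.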

Measured: AC50

O=C(Cl)C(F)(F)C(F)(F)C(F)(F)C(F)(F)C(F)(F)C(F)(F)C(F)(F)C(F)(F)F
inactive: [1] | [2] | CD90, THY1 (gene 7070) | Decorin, DCN (gene 1634) | [5] | [6] | [7] | [9] | [10]
active: [3] 45.4 µM and 45.6 µM and 56.8 µM | KRT18 (gene 3875) 44.5 µM and 46.1 µM and 44.3 µM | [4] 26 µM and 21.7 µM and 20.3 µM | [8] 28 µM and 22.9 µM and 20.9 µM | [10] 30 µM and 50.1 µM | [11] 46 µM and 48 µM and 44.8 µM | [12] 46.1 µM and 52.4 µM and 49.7 µM | [13] 6.67 µM and 5.95 µM and 19.6 µM | [14] 50.4 µM and 58.6 µM and 57.1 µM | [15] 48.3 µM and 46.7 µM and 48.2 µM

OCC(F)(F)C(F)(F)C(F)(F)C(F)(F)C(F)(F)C(F)F
not listed: [5] | [6] | [17]
inactive: all other assays above

FC(F)(F)C(F)(F)C(F)(F)C(F)(F)CCI
inactive: [1] | [2] | [3] | Decorin, DCN (gene 1634) | KRT18 (gene 3875) | [4] | [5] | [6] | [7] | [8] | [9] | [10] | [11] | [12] | [13] | [14] | [15]
active: [2] 5.95 µM | [7] 8.85 µM

C=C(C)C(=O)OCCC(F)(F)C(F)(F)C(F)(F)C(F)(F)C(F)(C(F)(F)F)C(F)(F)F
not listed: [5] | [6] | [16]
inactive: all other assays above

O=C(CC(=O)C(F)(F)C(F)(F)F)C(F)(F)F
not listed: [5] | [16]
inactive: all other assays above

O=C(O)C(F)(OC(F)(F)C(F)(OC(F)(F)C(F)(OC(F)(F)C(F)(F)C(F)(F)F)C(F)(F)F)C(F)(F)F)C(F)(F)F (configuration not stated)
not listed: CD90, THY1 (gene 7070) | [6] | [16]
inactive: all other assays above

Reference: PubChem BioAssay (EPA / NIEHS)
